Results taken from PubChem BioAssay (Tox21).
Results filed as inconclusive are left out. Activity calls are given as the source filed them. Unless noted, calls follow the shape of the full dose curve.

Assays:
[1] = Nuclear factor erythroid 2-related factor 2/antioxidant responsive element (Nrf2/ARE) small molecule agonists: qHTS cell viability counter screen in human keratinocytes (AID 1919968; active = well fitted curve in the direction sought with a large enough effect in the repeat runs; an effect the other way counts as inactive or inconclusive; also: nearly all actives have a fitted effect of over 55% in size; also: potency is read from the fitted curve at half-maximal effect)
Summary of the method: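 HaCaT ARE reporter line, 1,500 cells/well; 5 h settle, 37 C/5% CO2; cpd in DMSO pinned; 23 h exposure; CellTiter-Fluor, 1 h; fluorescence.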

[2] = Nuclear factor erythroid 2-related factor 2/antioxidant responsive element (Nrf2/ARE) small molecule agonists: luciferase reporter gene qHTS assay in human keratinocytes (AID 1919969); also: nearly all actives have a fitted effect of over 35% in size
[3] = biological target: Gonadotropin-releasing hormone receptor (Homo sapiens) (UniProt P30968); experiment: Human gonadotropin-releasing hormone receptor (GnRHR) small molecule agonists, calcium flux assay in GnRHR-HEK293 cells (AID 1920063); also: nearly all actives have a fitted effect of over 35% in size
Summary of the method: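 GnRHR-HEK293, 1500 cells/well, 18 h 37 C/5% CO2; Ca dye 1 h 37 C; cpd pinned (DMSO), agonist mode; kinetic FL 480/540, 3 min, 1 s reads; 15 conc, n=3.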

[4] = biological target: KiSS-1 receptor (Homo sapiens) (UniProt Q969F8); experiment: Human kisspeptin (KISS1R) small molecule agonists, calcium flux assay in KISS1R-HEK293 cells (AID 1920064; active = well fitted curve in the direction sought with a large enough effect in the repeat runs; an effect the other way counts as inactive or inconclusive)
Summary of the method: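 Stable human KISS1R HEK293 line; 18 h plating, 37 C/5% CO2; calcium dye 1 h 37 C; compound pin transfer; kinetic fluorescence Ex/Em 480/540, 3 min.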

[5] = G protein-coupled receptor (GPCR) small molecule agonists, calcium flux assay: HEK293 wild type cell line counter screen (AID 1920065)
Summary of the method: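 Kinetic fluorescence at Ex/Em 480/540, recorded every second over 3 min, served as the read-out after compound addition. Each compound was tested at 15 concentrations in triplicate on cells pre-loaded with calcium dye for 1 h.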

[6] = p53 small molecule agonists, cell-based qHTS assay with human liver microsomes (AID 1963577);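 also: p53 response element beta-lactamase reporter cells with liver microsomes plus NADPH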
Summary of the method: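 16 h, 37 C exposure of p53RE-bla cells to compounds with human liver microsomes and NADPH (0.5 mg/mL final each); detection via LiveBLAzer mixture, 2 h dark at room temperature.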

[7] = p53 small molecule agonists, cell-based qHTS assay with rat liver microsomes (AID 1963578)
Summary of the method: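 With rat liver microsomes and NADPH present (0.5 mg/mL final each), p53RE-bla cells are treated with compound for 16 h at 37 C. LiveBLAzer detection mixture is then applied for 2 h at room temperature in the dark.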

[8] = p53 small molecule agonists, cell-based qHTS assay with human liver microsomes: qHTS cell viability counter screen (AID 1963579); also: nearly all actives have a fitted effect of over 45% in size
Summary of the method: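 In this multiplexed counter screen, the reporter plates were subsequently treated with CellTiter-Glo so that cell viability, reflected by luminescence, could be recorded for p53RE-bla cells dosed 16 h with compounds under microsomal activation (HLM and NADPH).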

[9] = p53 small molecule agonists, cell-based qHTS assay with rat liver microsomes: qHTS cell viability counter screen (AID 1963580); also: nearly all actives have a fitted effect of over 45% in size
Summary of the method: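 Intracellular ATP, by CellTiter-Glo luminescence, defines viability. HCT-116 p53RE-bla cells, 4,000 per well, were compound-treated in the presence of rat liver microsomes and NADPH for 16 h at 37 C.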

[10] = p53 small molecule agonists, cell-based qHTS assay: qHTS cell viability counter screen (AID 1963581); also: nearly all actives have a fitted effect of over 45% in size
Summary of the method: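 HCT-116 p53RE-bla cells, 4,000/well, plated 5 h before compound pin transfer; 16 h at 37 C; bla substrate 2 h RT; then CellTiter-Glo, 30 min RT, luminescence.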

[11] = p53 small molecule agonists, cell-based qHTS assay (AID 1963582; active = well fitted activation curve with a large enough effect in the signal ratio in the repeat runs, not every such curve was filed as active; the % refers to the signal ratio)
Summary of the method: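 Reporter line: p53RE-bla. Pre-incubation 5 h, 37 C, 5% CO2; compound (DMSO, pin tool) 16 h, 37 C; B/G FRET substrate 2 h RT; fluorescence intensity read.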

[12] = biological target: 5-hydroxytryptamine receptor 2A (Homo sapiens) (UniProt P28223); experiment: 5-hydroxytryptamine receptor 2A (HTR2A) small molecule antagonists, cell-based qHTS assay (AID 1963586); also: nearly all actives have a fitted effect of over 45% in size; also: potency is read from the fitted curve at half-maximal effect
Summary of the method: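 Antagonist-mode intracellular calcium assay: DOI (4 nM) added after 5 min compound pre-incubation at room temperature to dye-loaded HTR2A-CHO cells. Fluorescence followed for 3 min, sampled every second.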

[13] = biological target: 5-hydroxytryptamine receptor 2A (Homo sapiens) (UniProt P28223); experiment: 5-hydroxytryptamine receptor 2A (HTR2A) small molecule agonists, cell-based qHTS assay (AID 1963587); also: nearly all actives have a fitted effect of over 30% in size; also: potency is read from the fitted curve at half-maximal effect
Summary of the method: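 Kinetic calcium-flux fluorescence (2 min, 1 sec intervals) after compound addition in agonist mode. HTR2A-CHO cells were cultured 18 h, then dye-loaded 1 h at 37 C.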

[14] = biological target: Muscarinic acetylcholine receptor M1 (Homo sapiens) (UniProt P11229); experiment: Cholinergic receptor muscarinic 1 (CHRM1) small molecule antagonists, cell-based qHTS assay (AID 1963588); also: nearly all actives have a fitted effect of over 40% in size; also: potency is read from the fitted curve at half-maximal effect
Summary of the method: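 CHRM1-CHO calcium-flux assay, antagonist mode. Cells were seeded 18 h, dye-loaded 1 h at 37 C and given compound for 5 min at RT, then acetylcholine was added at 50nM. FDSS fluorescence was read 3 min; 15 concentrations, three runs.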

[15] = biological target: Muscarinic acetylcholine receptor M1 (Homo sapiens) (UniProt P11229); experiment: Cholinergic receptor muscarinic 1 (CHRM1) small molecule agonists, cell-based qHTS assay (AID 1963589); also: nearly all actives have a fitted effect of over 35% in size
Summary of the method: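 Human M1 in stable CHO line; 18 h plating, 1 h dye load 37 C; cpd added (agonist mode); Ca2+ fluorescence kinetic read, 1 s intervals; 15 conc, 3 runs.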

[16] = cAMP Responsive Elements (CRE) small molecule agonists, cell-based qHTS assay (AID 1963590)
Summary of the method: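 HEK 293T CRE-bla, 2,000 cells/well, 18 h preincubation 37 C/5% CO2; cpds (DMSO) pinned, 3 h; LiveBLAzer B/G FRET substrate, 2 h RT.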

[17] = cAMP Responsive Elements (CRE) small molecule antagonists, cell-based qHTS assay (AID 1963591; active = well fitted inhibition curve with a large enough effect in the signal ratio in the repeat runs, not every such curve was filed as active; the % refers to the signal ratio)
Summary of the method: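 Beta-lactamase reporter read by FRET substrate (LiveBLAzer B/G) after 2 h at room temperature. CRE-bla HEK293T cells had received compound plus 0.25 uM (final) NKH477 for 3 h at 37 °C.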

[18] = biological target: Beta-2 adrenergic receptor (Homo sapiens) (UniProt P07550); experiment: Adrenergic beta2 receptor (ADRB2) small molecule antagonists, cell-based qHTS assay (AID 1963592); also: series mostly up to about 92 µM; nearly all actives have a fitted effect of over 50% in size
Summary of the method: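 Cells (CHO, stable ADRB2 overexpression) incubated 18-20hr at 37C; compounds added from DMSO; agonist mix (1nM isoproterenol, 100uM IBMX, 25uM Ro-20-1724) added; 0.5hr RT; d2-cAMP and anti-cAMP-cryptate added; 1hr RT; 665/615 nm read.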

[19] = biological target: Beta-2 adrenergic receptor (Homo sapiens) (UniProt P07550); experiment: Adrenergic beta2 receptor (ADRB2) small molecule agonists, cell-based qHTS assay (AID 1963593);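 also: CHO cells stably overexpressing human ADRB2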
Summary of the method: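 CHO cells stably over-expressing ADRB2 were plated overnight at 37C, then dosed with compounds plus a stimulation mix containing 100uM IBMX and 25uM Ro-20-1724 for 0.5hr at room temperature. cAMP was measured by HTRF competition, 1hr.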

[20] = biological target: D(2) dopamine receptor (Homo sapiens) (UniProt P14416); experiment: Dopamine D2 receptor (DRD2) small molecule agonists, cell-based qHTS assay (AID 1963594); also: nearly all actives have a fitted effect of over 35% in size
Summary of the method: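 cAMP accumulation in DRD2-HEK293 cells measured by HTRF after 1 h detection; compounds added 10 min before NKH477 (200nM […]) forskolin-analogue stimulation, 30 min at room temperature, with Ro20-1724 present at 0.1 mM final.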

Measured: Potency

Sequence of KiSS-1 receptor (Homo sapiens) (Q969F8 whole entry, looked up): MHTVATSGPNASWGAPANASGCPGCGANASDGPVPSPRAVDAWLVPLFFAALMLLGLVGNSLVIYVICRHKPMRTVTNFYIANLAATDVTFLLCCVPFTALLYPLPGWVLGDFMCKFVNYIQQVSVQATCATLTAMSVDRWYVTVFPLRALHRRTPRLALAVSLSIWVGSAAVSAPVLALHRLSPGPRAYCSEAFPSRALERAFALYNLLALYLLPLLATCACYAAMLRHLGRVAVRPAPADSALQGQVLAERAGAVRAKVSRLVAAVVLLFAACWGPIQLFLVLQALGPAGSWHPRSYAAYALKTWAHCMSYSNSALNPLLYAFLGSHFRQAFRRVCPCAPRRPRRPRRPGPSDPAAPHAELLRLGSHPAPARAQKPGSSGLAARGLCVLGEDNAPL
Sequence of Gonadotropin-releasing hormone receptor (Homo sapiens) (P30968 whole entry, looked up): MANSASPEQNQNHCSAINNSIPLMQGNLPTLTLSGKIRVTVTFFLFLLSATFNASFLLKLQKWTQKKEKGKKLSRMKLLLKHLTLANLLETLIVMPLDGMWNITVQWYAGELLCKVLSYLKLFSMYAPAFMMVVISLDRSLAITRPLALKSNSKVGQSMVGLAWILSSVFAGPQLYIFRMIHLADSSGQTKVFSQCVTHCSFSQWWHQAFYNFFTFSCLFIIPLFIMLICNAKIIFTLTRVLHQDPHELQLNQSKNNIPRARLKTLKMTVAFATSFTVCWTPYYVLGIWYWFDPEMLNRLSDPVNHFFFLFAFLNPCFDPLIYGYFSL
Sequence of D(2) dopamine receptor (Homo sapiens) (P14416 whole entry, looked up): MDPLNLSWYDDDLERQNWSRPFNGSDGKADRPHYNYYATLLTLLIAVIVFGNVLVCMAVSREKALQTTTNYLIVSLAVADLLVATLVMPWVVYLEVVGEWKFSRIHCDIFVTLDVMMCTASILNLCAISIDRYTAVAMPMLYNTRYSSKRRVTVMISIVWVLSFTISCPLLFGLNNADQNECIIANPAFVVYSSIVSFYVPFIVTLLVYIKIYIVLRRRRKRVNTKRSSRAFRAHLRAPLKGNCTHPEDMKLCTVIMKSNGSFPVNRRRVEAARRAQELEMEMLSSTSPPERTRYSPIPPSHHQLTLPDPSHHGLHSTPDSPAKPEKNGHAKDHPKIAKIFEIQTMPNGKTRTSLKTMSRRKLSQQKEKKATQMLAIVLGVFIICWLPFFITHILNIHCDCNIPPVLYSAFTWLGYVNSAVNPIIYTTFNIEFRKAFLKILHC
Sequence of 5-hydroxytryptamine receptor 2A (Homo sapiens) (P28223 whole entry, looked up): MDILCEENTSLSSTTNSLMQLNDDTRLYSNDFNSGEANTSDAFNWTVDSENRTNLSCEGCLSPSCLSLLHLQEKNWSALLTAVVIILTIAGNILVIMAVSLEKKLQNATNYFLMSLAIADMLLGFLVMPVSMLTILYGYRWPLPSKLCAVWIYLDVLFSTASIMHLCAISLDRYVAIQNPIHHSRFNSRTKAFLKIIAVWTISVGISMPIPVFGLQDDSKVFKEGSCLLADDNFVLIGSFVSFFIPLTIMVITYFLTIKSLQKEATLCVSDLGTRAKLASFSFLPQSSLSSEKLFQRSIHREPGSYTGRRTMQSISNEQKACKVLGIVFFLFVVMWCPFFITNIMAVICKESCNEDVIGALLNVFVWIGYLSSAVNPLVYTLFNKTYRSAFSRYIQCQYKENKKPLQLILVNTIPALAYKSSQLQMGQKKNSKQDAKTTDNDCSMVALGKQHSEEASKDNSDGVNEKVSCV
Sequence of Beta-2 adrenergic receptor (Homo sapiens) (P07550 whole entry, looked up): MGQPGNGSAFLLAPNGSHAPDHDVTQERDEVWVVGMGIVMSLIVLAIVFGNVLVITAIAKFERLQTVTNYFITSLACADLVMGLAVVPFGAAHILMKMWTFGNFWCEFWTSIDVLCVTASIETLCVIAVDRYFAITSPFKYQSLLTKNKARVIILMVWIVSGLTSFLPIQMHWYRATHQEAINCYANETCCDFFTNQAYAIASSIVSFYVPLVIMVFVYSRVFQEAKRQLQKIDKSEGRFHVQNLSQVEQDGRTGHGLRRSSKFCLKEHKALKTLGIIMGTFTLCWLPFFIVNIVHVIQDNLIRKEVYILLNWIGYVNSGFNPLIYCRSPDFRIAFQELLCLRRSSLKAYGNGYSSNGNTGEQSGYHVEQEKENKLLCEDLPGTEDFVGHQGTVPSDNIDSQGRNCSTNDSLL
Sequence of Muscarinic acetylcholine receptor M1 (Homo sapiens) (P11229 whole entry, looked up): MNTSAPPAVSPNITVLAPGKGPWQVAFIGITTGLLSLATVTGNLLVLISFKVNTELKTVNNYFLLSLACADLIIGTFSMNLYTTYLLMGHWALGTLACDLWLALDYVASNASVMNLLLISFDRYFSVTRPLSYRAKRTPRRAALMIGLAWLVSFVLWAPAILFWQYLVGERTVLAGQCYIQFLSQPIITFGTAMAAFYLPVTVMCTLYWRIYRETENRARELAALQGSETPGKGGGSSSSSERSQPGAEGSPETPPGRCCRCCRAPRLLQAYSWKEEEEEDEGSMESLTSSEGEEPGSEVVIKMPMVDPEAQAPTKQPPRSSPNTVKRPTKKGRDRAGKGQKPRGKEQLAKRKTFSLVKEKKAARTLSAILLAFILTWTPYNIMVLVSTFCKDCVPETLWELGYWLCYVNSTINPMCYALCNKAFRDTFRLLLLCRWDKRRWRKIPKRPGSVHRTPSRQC

NC(=O)c1ccc(N)cc1
inactive: [1] | [2] | [3] | [4] | [5] | [6] | [7] | [8] | [9] | [10] | [11] | [12] | [13] | [14] | [15] | [16] | [17] | [18] | [19] | [20]

CC(C)CCCC(C)N (stereo not drawn)
inactive: [1] | [2] | [3] | [4] | [5] | [6] | [7] | [8] | [9] | [10] | [11] | [12] | [13] | [14] | [15] | [16] | [17] | [18]

O=C(O)c1ccccc1-n1cc(C(=O)O)c(=O)c2cc(Nc3c(F)cc(F)cc3Cl)c(Cl)cc21
inactive: [1] | [2] | [3] | [4] | [5] | [6] | [7] | [8] | [9] | [10] | [11] | [12] | [13] | [14] | [15] | [16] | [17] | [18] | [19]

CSCCC=O
inactive: [1] | [2] | [3] | [4] | [5] | [6] | [7] | [8] | [9] | [10] | [11] | [12] | [13] | [14] | [15] | [16] | [17] | [18] | [19] | [20]

Cc1cc(C)c(S(=O)(=O)O)cc1N=Nc1cc(S(=O)(=O)O)c2ccccc2c1O
inactive: [2] | [3] | [4] | [5] | [6] | [7] | [8] | [9] | [10] | [11] | [12] | [13] | [14] | [15] | [16] | [17] | [18]
active: [1] 30.6 µM

CCOCOCC
inactive: [1] | [2] | [3] | [4] | [5] | [6] | [7] | [8] | [9] | [10] | [11] | [12] | [13] | [14] | [15] | [16] | [17] | [18] | [19] | [20]

CCSC(=O)N(CC(C)C)CC(C)C
inactive: [1] | [2] | [3] | [4] | [5] | [6] | [7] | [8] | [9] | [10] | [11] | [12] | [13] | [14] | [15] | [16] | [17] | [18] | [19]

C=C(C)C(=O)OCCC[Si](Cl)(Cl)Cl
inactive: [1] | [2] | [3] | [4] | [5] | [6] | [7] | [8] | [9] | [10] | [11] | [12] | [13] | [14] | [15] | [16] | [17] | [18] | [19] | [20]

CO[C@@]1(NC(=O)CSC[C@@H](N)C(=O)O)C(=O)N2C(C(=O)O)=C(CSc3nnnn3C)CS[C@@H]21
inactive: [1] | [2] | [3] | [4] | [5] | [6] | [7] | [8] | [9] | [10] | [11] | [12] | [13] | [14] | [15] | [16] | [17] | [18] | [19] | [20]

CCCCCCCCCCCCCCCC(=O)NCCO
inactive: [1] | [2] | [3] | [4] | [5] | [6] | [7] | [8] | [9] | [10] | [11] | [12] | [13] | [14] | [15] | [16] | [17] | [18] | [19] | [20]

COC(C)(C)CCO
inactive: [1] | [2] | [3] | [4] | [5] | [6] | [7] | [8] | [9] | [10] | [11] | [12] | [13] | [14] | [15] | [16] | [17] | [18] | [19] | [20]

CCCCCCCCO[C@@H]1O[C@H](CO)[C@@H](O)[C@H](O)[C@H]1O
inactive: [1] | [2] | [3] | [4] | [5] | [6] | [7] | [8] | [9] | [10] | [11] | [12] | [13] | [14] | [15] | [16] | [17] | [18] | [19] | [20]

CCN1CCCC(OC(=O)C(c2ccccc2)c2ccccc2)C1 (stereo not drawn)
active: [12] 0.163 µM | [13] 0.0756 µM | [14] 4.1 µM
inactive: [1] | [2] | [3] | [4] | [5] | [6] | [7] | [8] | [9] | [10] | [11] | [15] | [16] | [17] | [18] | [19]

COc1ccc2cc3[n+](cc2c1OC)CCc1cc2c(cc1-3)OCO2
inactive: [2] | [3] | [4] | [5] | [6] | [7] | [8] | [9] | [10]
active: [1] 4.22 µM
